GLD-1 RNA inh: GLD-1-TGE RNA interaction inhibition (C. elegans) | Q17339 | purified GLD-1 + fluorescein TGE RNA, fluorescence polarization | inhibition, % at 5.96 µM | 0.44% of 320,000 active | AID 2280;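 active = percent inhibition above a per-plate cutoff, the plate mean of test compounds plus 3 SD, cut at about 30% in these data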;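 note: 0% = DMSO wells with GLD-1 and probe and 100% = wells lacking GLD-1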
Target sequence (Q17339 whole entry, looked up): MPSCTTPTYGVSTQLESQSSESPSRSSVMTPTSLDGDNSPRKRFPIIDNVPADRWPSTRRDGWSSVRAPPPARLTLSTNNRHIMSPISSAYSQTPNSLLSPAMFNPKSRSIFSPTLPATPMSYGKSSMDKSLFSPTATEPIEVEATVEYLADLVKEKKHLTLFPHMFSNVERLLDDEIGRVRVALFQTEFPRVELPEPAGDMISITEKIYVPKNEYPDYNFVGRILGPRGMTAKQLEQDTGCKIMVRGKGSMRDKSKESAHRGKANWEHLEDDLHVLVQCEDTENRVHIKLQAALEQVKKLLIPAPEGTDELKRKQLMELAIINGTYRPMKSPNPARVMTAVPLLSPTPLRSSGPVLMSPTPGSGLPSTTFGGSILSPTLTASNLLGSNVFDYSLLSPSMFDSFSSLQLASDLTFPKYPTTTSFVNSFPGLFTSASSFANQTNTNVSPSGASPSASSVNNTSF
Bcl-xL primary: blocks human Bcl-xL binding to Bim BH3 peptide; Q07817; GST-Bcl-xL / FITC-Bim BH3 peptide fluorescence polarization; inhibition, % at 10.9 µM; 0.7% of 320,000 active; AID 2129;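 active = inhibition above the mean of all tested compounds plus 3 SD, cutoff set per campaign, cut at about 30% in these data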;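 note: 0% = DMSO wells and 100% = unlabeled Bim-BH3 peptide competitor; inhibitors lower millipolarization by displacing the labeled peptide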
Keap1-Nrf2 PPI: disrupts human Keap1 binding to Nrf2 peptide | 0.15% of 340,000 active | Q14145 | Keap1 Kelch-Nrf2 peptide fluorescence polarization, 1536-well | inhibition, % at 9.4 µM; in the data active = inhibition above about 12%;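 note: human Keap1 Kelch domain with fluorescein labeled Nrf2 9mer peptide probe; 0% = neutral control wells and 100% = peptide positive control; higher means more block of Keap1 binding to Nrf2 peptide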
LANA DNA inh: blocks KSHV LANA C-terminal domain binding to DNA. MBP-C-LANA/FAM-LBS DNA binding, fluorescence polarization. inhibition, % at 9 µM. 0.078% of 340,000 active. AID 504423;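 active = highest replicate inhibition at or above 60% at 9 µM, even if other replicates fall short; inactive = all replicates below 60% inhibition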;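 note: 0% = neutral control wells and 100% = 4 µM acridine orange control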
E coli Lon inh: E. coli protease La inhibition. purified E. coli Lon protease, fluorescence polarization. P0A9M0. 0.42% of 360,000 active. inhibition, % at 7.94 µM; in the data active = inhibition above about 13%, passing the limit was not always enough;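 note: 0% = enzyme with probe and DMSO and 100% = no enzyme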
MCL1 BIM primary: MCL1-BIM-BH3 interaction inhibition (human); GST-MCL1 / FITC-Bim-BH3 fluorescence polarization; AID 2057; Q07820; 0.68% of 320,000 active; inhibition, % at 10.9 µM;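 active = inhibition above the mean inhibition of all tested compounds plus 3 SD, set per campaign, cut at about 40% in these data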;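 note: 0% = DMSO wells and 100% = unlabeled Bim-BH3 peptide control; higher means more loss of mP so more displacement of Bim peptide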
Starred values were filed as active, the others as inactive; ? = inconclusive; . = not tested or not shown; + = active, no number. Rows were chosen to be rich in hits. Some 1.3% of all compounds tested hit in one or more screens of this group.

SMILES	GLD-1 RNA inh	Bcl-xL primary	Keap1-Nrf2 PPI	LANA DNA inh	E coli Lon inh	MCL1 BIM primary
COc1ccc(NC(=O)N2c3ccc(OC)cc3C(C)=CC2(C)C)cc1	16	11	-1	6	-1	0
Fc1ccc(NC(=S)N2CCN(c3ccccn3)CC2)cc1Cl	0	2	-4	-2	3	9
Cn1c(N)c(C(=O)COC(=O)c2cc(-c3ccco3)nc3ccccc23)c(=O)n(Cc2ccccc2)c1=O	-4	19	.	.	.	43*
Cc1cccc(NC(=O)COC(=O)c2nn(-c3ccccc3C(F)(F)F)cc2O)c1C	.	.	.	.	-7	.
O=C(N/N=C/c1ccc(OCC(=O)N2CCOCC2)cc1)c1ccccc1Cl	-6	4	3	-1	-6	11
CCCNC(=O)C1(C)CCCN(Cc2ccsc2)C1 (stereo unspecified)	.	.	.	.	-6	.
C[C@H](CO)N1C[C@H](C)[C@@H](CN(C)S(=O)(=O)c2ccc(Cl)cc2)Oc2ccc(NS(=O)(=O)c3ccccc3)cc2CC1=O	3	.	-8	-1	19*	.
O=C(CSc1ccccc1F)NCC(c1ccco1)N1CCCCC1 (stereo unspecified)	.	.	.	.	2	.
OC[C@@H]1CN(Cc2cccs2)C[C@H](n2cnc3c(N4CCOCC4)ncnc32)O1	.	.	.	.	-2	.
O=[N+]([O-])c1ccc(/C=N/n2c(CO)nc3ccccc32)s1	-9	18	-3	4	-14	28
O=C(C1=NN(c2ccccc2)C2C(=O)N(c3cccc(Cl)c3)C(=O)C12)c1ccccc1 (stereo unspecified)	5	32*	?	61*	-40	14
COc1ccc(C2C(C(=O)c3ccco3)=C(O)C(=O)N2c2nnc(C)s2)cc1OC (stereo unspecified)	19	45*	5	2	5	43*
CC(=O)Oc1cc2c3c(c1)/C(=C1/SC(=S)NC1=O)C(=O)N3C(C)(C)C=C2C	9	50*	-8	1	3	10
O=c1cc(CN2CCc3ccccc32)nc2sccn12	11	18	0	3	-1	11
O=C(NCc1nnnn1-c1ccc(F)cc1)c1ccc2c(c1)OCO2	.	.	.	.	18	.
COc1ccc(Nc2nnc(SCC(=O)N(CC(C)C)C3CCS(=O)(=O)C3)s2)cc1 (stereo unspecified)	.	.	.	.	5	.
CC(=O)[C@@H]1[C@@H]2C(=O)N(c3ccc(F)c(Cl)c3)C(=O)[C@@H]2C2c3ccccc3C=CN21 (stereo partly specified)	26	36*	.	.	.	32
COc1ccc(C([O-])=Nc2ccc[n+](-c3nc4ccccc4nc3NS(=O)(=O)c3ccccc3)c2)cc1	5	8	.	.	.	0
COc1ccc(C(C(=O)NC2CCCC2)N(C(=O)c2ccoc2C)c2cc(C)cc(C)c2)cc1 (stereo unspecified)	2	52*	-1	0	-4	7
CCCCCCCCN1C(=O)[C@H](CC(=O)NCCC(C)C)C[C@@]2(C(=O)OCC)CCCC=C12	.	.	.	.	-9	.
CCOC(=O)CC(=O)CSc1nccc(-c2cccnc2)n1	-1	5	0	15	0	-1
COc1cccc(CCNC(=O)c2cc(COc3c(F)cccc3F)on2)c1	-8	-3	2	-1	9	-4
CCCCCC(=O)Nc1cc(S(=O)(=O)O)cc2cc(S(=O)(=O)O)cc(O)c12	.	.	0	114*	-5	.
COc1cccc(-n2ccnc2SCC(=O)Nc2nccs2)c1	104*	4	-2	1	-9	-5
CN(C(=O)NC1CCCCC1)[C@H]1C[C@H]2c3[nH]c4ccccc4c3CCN2C(=O)[C@H]1CO	.	.	.	.	-12	.
SMILES	GLD-1 RNA inh	Bcl-xL primary	Keap1-Nrf2 PPI	LANA DNA inh	E coli Lon inh	MCL1 BIM primary
CCCCNC(=O)CC1Nc2ccccc2NC1=O (stereo unspecified)	30	32*	-1	1	5	28
CCOC(=O)c1c(N)sc2c1CCCC2	0	10	-4	-2	-10	17
O=C(CSc1n[nH]c(=O)[nH]c1=O)Nc1ccc2c(c1)C(=O)c1ccccc1C2=O	20	34*	0	1	14	40*
CCOc1ccc(Cc2c(C)[nH]c3ccc(C(=O)O)cc3c2=S)cc1	21	31*	-1	-2	3	31
CCOC(=O)C1=C(C)NC(=O)/C1=C\N(C)C	21	38*	-2	1	-3	31
COc1ccc([N+](=O)[O-])cc1NC(=O)CC(c1ccccc1)c1ccccc1	6	16	-2	-1	-4	9
Nc1nc(C(F)(F)F)cc(=O)[nH]1	-4	3	0	65*	1	-3
COc1cccc(-c2cc(C(F)(F)F)c3c(N)c(C#N)sc3n2)c1	-2	27	.	.	.	46*
O=C(NCCc1ccc(F)cc1)c1cccc2c1C(=O)c1ccc(N3CCC(Cc4ccccc4)CC3)cc1S2(=O)=O	145*	.	-6	14	29*	.
COc1cc(C2Nc3cccc4cccc(c34)N2)ccc1OC(C)=O	10	39*	6	0	-6	45*
COCCCNC(=O)c1ccccc1Oc1ccccc1	0	12	-2	0	-4	-5
O=C1CC(=O)N(Cc2ccco2)C(=S)N1	-65	-23	3	71*	-159	-36
CC(CN1CCC(n2nccc2NC(=O)c2ccccc2Cl)CC1)c1ccccc1 (stereo unspecified)	6	33*	2	5	12	33
O=C(c1ccco1)[C@@H]1[C@@H]2C(=O)N(c3ccc(F)cc3)C(=O)[C@@H]2[C@H]2C=Cc3ccccc3N21	20	33*	3	0	-28	9
CC(=O)C1(C)OC(N)=C(C#N)C(c2ccccc2)C1(C#N)C#N (stereo unspecified)	27	43*	-1	7	-9	37
CCCCN(C(=O)COC(=O)c1sccc1C)c1c(N)n(CCC)c(=O)[nH]c1=O	.	.	.	.	-5	.
C=CCOC(=O)C1=C[C@@H](c2csc3ccccc23)C[C@@H](OCc2ccc(CO)cc2)O1	-4	-1	-9	-2	6	-2

Source: PubChem BioAssay
